Measurements published in PubChem BioAssay AID2501 (Southern Research Specialized Biocontainment Screening …, 2010).
Hit rate of the full screen: of about 2,200 compounds, about 1,200 (55%) were called active. So high a share suggests a set chosen from earlier hits. The list shows a part of the results. Values without a mark were called inactive. The limit is not given here; nearly all actives have IC50 up to about 92 µM.

Assay: counter assay for TAg ATPase ADP read-out – biochemical, ADP-Hunter, fluorescence, counter-screen (AID 2501);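 also: purified T antigen ATPase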;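 as to inhibition: 0% = enzyme with vehicle and 100% = reference inhibitor wells; higher means more inhibition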
Details: series mostly up to 100 µM; inhibition: at the top concentration
For `Cc1ccc(S(=O)(=O)N2[C@@H](c3ccc(Cl)cc3)C(C(=O)O)=CC[C@H]2c2ccc(C(C)C)cc2)cc1`, the “inhibition” value was -7.5%. In the case of `O=C(N/N=C/c1ccc(O)c(O)c1)c1ccc(CSc2cccc3cccnc23)cc1`, the IC50 is reported as 29 µM (active). In the case of `Cc1ccc(N(C=NC#N)CC(=O)N2CCN(c3ccccc3)CC2)cc1`, the “inhibition” value is reported as -3.12%. For `C/C(=N\NC(=O)c1csc(C)c1C)c1ccc(C)s1`, the “inhibition” value was -12.3%. With `CCOc1cc(/C=N\NC(=O)Cn2nnc3ccccc32)ccc1O` the IC50 was 5.43 µM (active). In the case of `NS(=O)(=O)c1ccc(N/N=C/c2ccc[nH]2)c([N+](=O)[O-])c1`, the IC50 is reported as 14.6 µM (active). For `Cc1c(NC(=O)c2cnn3c2NC(c2ccccc2)CC3C(F)(F)F)c(=O)n(-c2ccccc2)n1C` (stereo not given), the “inhibition” value was -5.94%. For `CCOC(=O)c1c(C)c(C(=O)Nc2ccc(N(C)C)cc2)c(C)n1CC`, the IC50 was 10.6 µM (active). With `C/C(CC(=O)Nc1ccc(N(C)C)cc1)=N\NC(=O)c1ccc([N+](=O)[O-])cc1Cl` the IC50 was 6.47 µM (active). In the case of `O=C(O)C1OC(Oc2c(-c3ccc(O)c(O)c3)oc3cc(O)cc(O)c3c2=O)C(O)C(O)C1O` (stereo not given), the IC50 is reported as 8.72 µM (active). With `NC(=O)c1ccsc1NC(=O)C1CCN(S(=O)(=O)c2cccs2)CC1` the “inhibition” value was 2.13%. For `COc1ccc2c(c1)c(C(=O)N/N=C/c1ccc(O)c(O)c1)c(C)n2C`, the IC50 was 14.6 µM (active). For `COc1ccc(C(=O)CCNc2ccc(C)c(Cl)c2)cc1`, the “inhibition” value was 4.87%. With `CC(=O)O[C@H]1C[C@@]2(C)[C@@H](C[C@@H](O)[C@H]3[C@@]4(C)CC[C@@H](O)[C@@H](C)C4CC[C@@]32C)/C1=C(\CCC=C(C)C)C(=O)O` (stereo not given in full) the “inhibition” value was 28.7%. With `COc1cc(CNc2ccc3c(c2)OCCO3)ccc1OCC(N)=O` the IC50 was 3.27 µM (active). With `O=c1c(C(c2c(O)nc3n(c2=O)CCS3)c2cccc3ccccc23)c(O)nc2n1CCS2` the IC50 was 20.9 µM (active). In the case of `CN(C)c1ccc(N/C=C/C(=O)c2ccccc2)cc1`, the IC50 is reported as 3.25 µM (active). In the case of `COc1ccc(-c2cc(=O)oc3c(O)c(O)ccc23)cc1`, the IC50 is reported as 8.96 µM (active). For `Cn1cccc1/C=N/NC(=O)c1cccc(OC(F)(F)C(F)F)c1`, the “inhibition” value was -48.6%. In the case of `O=C(CCS(=O)(=O)c1ccc(Cl)cc1)Oc1ccc2c(c1)OCO2`, the IC50 is reported as 78 µM (active). With `ClC(Cl)(c1nnnn1-c1ccccc1)c1nnnn1-c1ccccc1` the “inhibition” value was -14.1%. In the case of `CCOC(=O)c1c(N2C(=O)Nc3cc(Cl)c(Cl)cc3N2O)sc2c1CCCCC2`, the “inhibition” value is reported as -16.8%. In the case of `Cc1cc(C)n(CCc2nc(-c3ccco3)cs2)n1`, the “inhibition” value is reported as -6.36%. With `O=C(O)c1cc(Nc2cc(Cl)c3nonc3c2[N+](=O)[O-])ccc1O` the “inhibition” value was -13.7%. For `CN1CCc2[nH]c3ccc(C(=O)NN)cc3c2C1`, the “inhibition” value was 12.9%. In the case of `CNc1nn(-c2cccc(Cl)c2)nc1N`, the IC50 is reported as 9.76 µM (active). For `COc1ccc(NC2CCCN(C(=O)c3ccc(OC)o3)C2)cc1` (stereo not given), the IC50 was 10.4 µM (active). In the case of `N#Cc1ccsc1NC(=O)CN1CCN(c2ccc(O)cc2)CC1`, the IC50 is reported as 6.3 µM (active). With `N=c1c[n+](N2CCOCC2)[n-]o1` the “inhibition” value was 4.79%. In the case of `NC(=O)Nc1ccc(Nc2ccccc2)cc1`, the IC50 is reported as 4.72 µM (active). In the case of `NNC(=O)c1cc(-c2ccccc2)sc1N`, the IC50 is reported as 8.67 µM (active). In the case of `CCOc1ccc(OCCC(=O)OCC(=O)Nc2cc(OCC)c(N3CCOCC3)cc2OCC)cc1`, the IC50 is reported as 8.04 µM (active). For `Cn1c(CCN2CCCCCC2)nc2cc(NC(=O)Nc3ccccc3)ccc21`, the “inhibition” value was -5.15%. With `NC(=O)c1ccc(N2CCN(c3ccc(O)cc3)CC2)c([N+](=O)[O-])c1` the IC50 was 7.83 µM (active). In the case of `Cn1c(SCC(=O)N/N=C/c2ccc(O)c(O)c2)nc2ccccc21`, the IC50 is reported as 6.12 µM (active). For `N#CC1=C(S)N(c2ccccc2)C(c2ccc(-c3ccc(Cl)c(Cl)c3)o2)NC1=O` (stereo not given), the “inhibition” value was 24.3%. With `O=C(CCN1C(=O)c2ccccc2S1(=O)=O)NCc1ccco1` the “inhibition” value was -8.68%. For `CCN(CC)CCNC(=O)CCCCn1c(=S)[nH]c2c([nH]c3ccc(OC)cc32)c1=O`, the IC50 was 4.99 µM (active). In the case of `Nc1ncc(N=Nc2cc(C(=O)O)ccc2Cl)s1`, the IC50 is reported as 12.4 µM (active). For `O=Cc1sc(=O)n(Cc2cccc(C(=O)O)c2)c1Cl`, the “inhibition” value was 24.6%. With `O=C(CC1SC(=O)NC1=O)Oc1ccc(/C=N/NC(=O)c2ccccc2O)cc1` (stereo not given) the IC50 was 50.6 µM (active). With `Cn1sc(=O)c2cc(S(=O)(=O)NC3CC3)ccc21` the “inhibition” value was -4.05%. With `CC(C)CC(NC(=O)CC12CC3CC(CC(C3)C1)C2)C(=O)NC1=NCCS1` (stereo not given) the “inhibition” value was -26.1%. With `O=C(Nc1ccc(O)cc1)c1ccc2c(c1)C(=O)N(N1C(=O)c3ccccc3C1=O)C2=O` the IC50 was 6.05 µM (active). For `CCCC1Nc2ccc(C(=O)O)cc2C2C=CCC12` (stereo not given), the “inhibition” value was 8.3%. In the case of `O=C(Cn1cnc2c(nnn2Cc2ccccc2)c1=O)Nc1ccc2c(c1)OCCO2`, the “inhibition” value is reported as -28.1%. For `COc1cc(/C=C/C(=O)OCC(=O)N2CC(=O)Nc3ccccc32)ccc1O`, the IC50 was 6.1 µM (active). For `O=C(NO)c1ccc(C(=O)N(C2CCCCC2)C2CCCCC2)cc1`, the “inhibition” value was 18.3%. With `O=c1[nH]c2cc3c(cc2cc1CN(Cc1cccnc1)Cc1nnnn1Cc1ccco1)OCCO3` the “inhibition” value was -30.1%. For `CCOC(=O)c1c(N)ssc1=S`, the “inhibition” value was 20.8% [at 12.5 µM]. With `COc1cc(/C=N/NC(=O)Cn2nnc3ccccc32)ccc1O` the IC50 was 2.86 µM (active). In the case of `O=C1C=CC(=O)N1c1ccc(O)cc1`, the “inhibition” value is reported as 29.8%. For `CCn1ccc(C(=O)N2CCN(c3ncccn3)CC2)n1`, the “inhibition” value was -18.8%. With `Cc1ccc(-n2nnnc2C(Cl)(Cl)c2nnnn2-c2ccc(C)cc2)cc1` the “inhibition” value was -30.1%. For `O=[N+]([O-])c1cccnc1SCc1ccccc1`, the “inhibition” value was -42.5%. In the case of `COc1cccc2c(N/N=C/c3ccc(O)c(O)c3)cc(C)nc12`, the IC50 is reported as 10.2 µM (active). In the case of `Cc1cccc(N2CCN(C(=O)Cn3sc4nc(C)cc(C)c4c3=O)CC2C)c1` (stereo not given), the “inhibition” value is reported as -23.9%. In the case of `COCCCNC(=O)c1cc2cc3cc(OC)ccc3nc2o1`, the “inhibition” value is reported as 5.55%. With `COc1ccc(/C=N/NC(=O)c2ccoc2C)cc1O` the IC50 was 5.08 µM (active). For `COC(=O)c1sc2nc(-c3ccco3)ccc2c1N`, the “inhibition” value was 22.9%. In the case of `COc1ccc2c(=O)c3c(=O)n(Cc4ccco4)c(-c4ccco4)nc3oc2c1`, the “inhibition” value is reported as 7.05%. In the case of `Nc1ccccc1-c1nc2ccccc2s1`, the “inhibition” value is reported as -0.48%. For `COc1cc(/C=N/NC2=NCCCCC2)ccc1O`, the IC50 was 4.15 µM (active). For `C/C(=N\NC(=O)CCC(=O)Nc1ccc(C)c(C)c1)c1cccs1`, the “inhibition” value was -20.1%. In the case of `CCOc1ccc(NCc2cccn2-c2nnc(N3CCC(C(=O)NCCCN4CCCCC4CC)CC3)s2)cc1` (stereo not given), the IC50 is reported as 5.76 µM (active). For `O=[N+]([O-])c1ccc(C2(O)CN(c3ccccc3)C3=[N+]2CCS3)cc1` (stereo not given), the “inhibition” value was 0.4%. In the case of `CCCCCCC1CCC(C(=O)N2CCOCC2)CC1` (stereo not given), the “inhibition” value is reported as 14.4% [at 50 µM]. In the case of `Cc1cccc(-n2c(O)c(C=Nc3ccc(O)cc3)c3ccccc3c2=O)n1`, the IC50 is reported as 3.7 µM (active). With `O=S(=O)(c1ccc(NC(=S)N/N=C/c2ccc(O)c(O)c2)cc1)N1CCOCC1` the IC50 was 5.94 µM (active). For `O=C(O)c1ccccc1NS(=O)(=O)c1ccc(NNC(=S)Nc2ccc(OC(F)F)cc2)c([N+](=O)[O-])c1`, the IC50 was 23 µM (active). In the case of `CCN(CC(=O)NC(C)C)C(=O)Cc1ccc(C)c(C)c1`, the “inhibition” value is reported as 8.8%. In the case of `CC(C)Oc1ccc(C(=O)Nc2ccc(N(C)C)cc2)cc1`, the IC50 is reported as 12.1 µM (active). In the case of `CC1=NN(c2nc(-c3ccc(C#N)cc3)cs2)C(=O)C1`, the “inhibition” value is reported as -10.8%. With `Cn1ccnc1SCC(=O)Nc1cccc(C(F)(F)F)c1` the “inhibition” value was 21%. In the case of `O=C(Nc1nnc(COc2ccccc2)s1)C1CCN(S(=O)(=O)c2ccc(Cl)cc2)CC1`, the “inhibition” value is reported as -32.5%. For `O=C(CCc1ccc(O)c(O)c1)NNC(=S)Nc1ccc(Br)cc1Cl`, the IC50 was 19.5 µM (active). With `CCCc1cc(=O)[nH]c(Nc2ccc(O)cc2)n1` the IC50 was 3.17 µM (active). In the case of `CCOc1ccc(NCc2cccn2-c2nnc(N3CCC(C(=O)NCCCN4CC(C)CC(C)C4)CC3)s2)cc1` (stereo not given), the IC50 is reported as 7.15 µM (active). For `O=C(O)CC1S/C(=N/N=C/C2CC=CCC2)NC1=O` (stereo not given), the “inhibition” value was 12.7%. For `CN(CC(=O)Nc1ccccc1Br)C(=O)c1cc(S(=O)(=O)N(C)C)ccc1N1CCCC1`, the “inhibition” value was -14.2%. In the case of `O=C(NCc1ccc(F)cc1)C(=O)NCC1OCCN1S(=O)(=O)c1cccs1` (stereo not given), the “inhibition” value is reported as -39.5%. With `O=C(/C=C/c1ccc2ccccc2n1)N1CCN(S(=O)(=O)c2ccccc2F)CC1` the “inhibition” value was 12%. For `COc1ccc(CCNc2ccc(C(CC(N)=O)NC(=O)Cc3ccc(Br)cc3)cc2[N+](=O)[O-])cc1` (stereo not given), the “inhibition” value was -20%. In the case of `COc1cc(/C=N/NC(=O)c2cccc([N+](=O)[O-])c2)ccc1O`, the IC50 is reported as 2.38 µM (active). In the case of `O=C1SC(SCc2ccccc2)=N/C1=C\c1ccco1`, the “inhibition” value is reported as -6.58%. In the case of `O=[N+]([O-])c1cc([N+](=O)[O-])c2cccnc2c1Oc1ccccc1O`, the IC50 is reported as 21.8 µM (active). For `Cc1ccc(OC(=S)Nc2ccc(O)cc2)cc1`, the IC50 was 7.84 µM (active). For `CC1CCCN(Cc2nc(Cc3ccccc3Cl)no2)C1` (stereo not given), the “inhibition” value was -5.63%. With `CC(=O)Nc1ccc(NC(=O)C(C)N2CCN(S(=O)(=O)c3ccc(C)cc3)CC2)cc1` (stereo not given) the “inhibition” value was -33.8%. In the case of `O=C(CN1CCN(S(=O)(=O)c2ccc(F)cc2)CC1)c1ccc(O)c(O)c1`, the IC50 is reported as 7.5 µM (active). In the case of `COc1cc(/C=N/NC(=O)C(C)n2nnc3ccccc32)ccc1O` (stereo not given), the IC50 is reported as 3.07 µM (active). In the case of `CCOc1cc(/C=C2\SC(=O)N=C2N)ccc1O`, the IC50 is reported as 4.18 µM (active). In the case of `CCOC(=O)C1=C(O)C(=O)N(Cc2cccnc2)C1c1ccc(OC)cc1` (stereo not given), the “inhibition” value is reported as -22.7%. With `C=CCN1CCN(C(=O)c2c(-c3ccccc3)noc2C)CC1` the “inhibition” value was -17.8%. For `CN(C)c1ccc(-c2nc3cnccn3c2Nc2ccc3c(c2)OCCO3)cc1`, the IC50 was 11.3 µM (active). For `Cc1nc2ccc(N=NN(C)C)cc2[nH]1`, the “inhibition” value was -2.2%. With `COCCCNC(=S)N/N=C/c1ccc(O)cc1O` the IC50 was 6.62 µM (active). In the case of `O=C(COc1cccc2cccnc12)N/N=C/c1ccc(O)cc1`, the IC50 is reported as 73.5 µM (active). With `COc1cc(/C=N/n2cnnc2)ccc1OC(=O)c1ccncc1` the IC50 was 5.68 µM (active). In the case of `CC(=O)Oc1cc2oc(=O)cc(C)c2cc1OC(C)=O`, the IC50 is reported as 10.8 µM (active).
